What all share (test): pooled miR-30 sensor sort-seq; sequence = guide strand
What all share (conditions): shRNA

Assay [1] addresses HMX2.
In assay [2] the target is HNF1A.
The target of assay [3] is HNRNPL.
The target in assay [4] is HMP19.
In assay [5] the target is HS6ST1.
The target in assay [6] is HS3ST4.
Assay [7] deals with HS3ST2.
In assay [8] the target is HPD.
Assay [9] deals with IGLL1.
Assay [10] concerns the target IGFBP3.
The target in assay [11] is IGFBP7.
Also: reference of the scale not given here.

In turn, TCCGAGGACACGGACAGGCTGC returned a sensor-assay potency score (higher = more potent) in [1] of -1.46.

With TGAGCTCTGGTACAGCACCAGG, the sensor-assay potency score (higher = more potent) in assay [2] was -1.55.

In turn, ATGAAGGTCTCGATGACGCTGT had a sensor-assay potency score (higher = more potent) in [2] of 0.222.

As to TTTCTCTTCTTTAAAGTCCGAG, the sensor-assay potency score (higher = more potent) in assay [1] was -0.831.

TTAAAAGTGAAGGTTAATCTTG displayed a sensor-assay potency score (higher = more potent) in assay [3] of -0.688.

As for TTCACAATCACCTTTTCTGGAG, the sensor-assay potency score (higher = more potent) in [4] is -0.586.

In [4], TAAGTGATTAACCTCCAAGGGA gave a sensor-assay potency score (higher = more potent) of -0.21.

As to TAGTGTGATGCATCCACCCAGG, the sensor-assay potency score (higher = more potent) in assay [5] is -0.887.

In [6], TTTGTTGAAATAGAAATGCTTC gave a sensor-assay potency score (higher = more potent) of -0.152.

As to TTCTTGGAGAGTGTCTGCGTGT, in [7], the sensor-assay potency score (higher = more potent) is -0.361.

In assay [7], TTGTCCGTGATGAATCTCTTAA had a sensor-assay potency score (higher = more potent) of -1.07.

In assay [5], TTGAGCTCCTCGATGCGCCGGA came in with a sensor-assay potency score (higher = more potent) of 0.162.

TTTTTTTGTATGAATAACCAAA: the sensor-assay potency score (higher = more potent) in assay [5] was -1.12.

As to TTGAGGTTGAACGTCCGCTCGA, the sensor-assay potency score (higher = more potent) in [5] was -0.171.

On to ATGACTTCCAGGAAGAGCGTGG, for which, in [8], the sensor-assay potency score (higher = more potent) is -0.0981.

As for TTGAGTGACAAAGTAGCTGGGC, in assay [7], the sensor-assay potency score (higher = more potent) was 0.674.

Regarding AAACTTGTCTTGCTCTACCCAG, the sensor-assay potency score (higher = more potent) in assay [8] was -0.591.

TCTTGAGTGACAAAGTAGCTGG gave a sensor-assay potency score (higher = more potent) in [7] of -0.586.

On to ATGAGCATGAAGCACACCGAGC, for which, in assay [5], the sensor-assay potency score (higher = more potent) was -1.78.

Turning to TTCTTTGACAGTGTCTGCGTGT, in assay [6], the sensor-assay potency score (higher = more potent) was determined as 0.364.

In assay [6], TTTACTAGAACAATTCCTGGTT showed a sensor-assay potency score (higher = more potent) of 0.821.

Sequence TAGCAGGTGCACTTCTTCTGGC showed a sensor-assay potency score (higher = more potent) in assay [5] of -0.598.

As for TTTGATTACATGGCTGACCACC, the sensor-assay potency score (higher = more potent) in [8] was -0.613.

Sequence TTGCTTGAACAGACTGATGAAA had a sensor-assay potency score (higher = more potent) in [7] of -0.965.

In turn, TAAAACATCAAGTTGAAGGGTT displayed a sensor-assay potency score (higher = more potent) in assay [6] of 0.47.

For TTTTACTAGAACAATTCCTGGT, in assay [6], the sensor-assay potency score (higher = more potent) is 0.147.

TTGATTTGCCCAAGCATCGAGG returned a sensor-assay potency score (higher = more potent) in assay [7] of -0.341.

For ATCGCTTATAATATCTATCATC, the sensor-assay potency score (higher = more potent) in assay [7] was -1.47.

The sequence TTTGTCACAAAGTAACTTGGAG yielded a sensor-assay potency score (higher = more potent) in assay [6] of -0.0205.

Sequence ATAATATCTATCATCATTGGAA returned a sensor-assay potency score (higher = more potent) in assay [7] of -0.218.

Sequence TTTCTTTGACAGTGTCTGCGTG gave a sensor-assay potency score (higher = more potent) in assay [6] of -0.405.

Sequence TAGTAGAACTTCCTGGGCGTGC had a sensor-assay potency score (higher = more potent) in assay [5] of -0.463.

Turning to TACTTCTTCTCGTAGTGGGGGT, in assay [5], the sensor-assay potency score (higher = more potent) was -0.105.

For the sequence TTGAACAGTGAGTTGAAGTTGC, the sensor-assay potency score (higher = more potent) in assay [8] was 0.599.

For TTTGAGGCCTAGAAAATCCTGT, the sensor-assay potency score (higher = more potent) in assay [6] came to 0.0519.

As to TTGTCACAAAGTAACTTGGAGT, the sensor-assay potency score (higher = more potent) in assay [6] was -0.395.

For TTGACAACTATTTATCCTCTGT, the sensor-assay potency score (higher = more potent) in [6] is 0.841.

TTCTGTACCACTCCAACCCCTT: in [6], the sensor-assay potency score (higher = more potent) is -0.516.

Turning to TGAGCCGTGATCATCTCGCTGG, the sensor-assay potency score (higher = more potent) in [6] is -0.131.

The sequence TTTGGTGAAGATCTGCAGGAGG yielded a sensor-assay potency score (higher = more potent) in assay [8] of -0.36.

On to TAACACAGGTAAGTGCAGGAGA, for which the sensor-assay potency score (higher = more potent) in assay [7] was -0.326.

On to TGATGTAGTAGAACTTCCTGGG, for which the sensor-assay potency score (higher = more potent) in assay [5] stood at 0.812.

In the case of TAACAGCAGAATTATGTGCTTT, the sensor-assay potency score (higher = more potent) in assay [7] was -0.0537.

Consider TTATAGTCCACATATTCCTGGA, for which the sensor-assay potency score (higher = more potent) in assay [8] was 0.144.

Sequence TTATTTCACATGGACAAGCATG had a sensor-assay potency score (higher = more potent) in assay [7] of -1.23.

For TTGGTGAGGGACACACTCCCGG, in assay [5], the sensor-assay potency score (higher = more potent) is -0.875.

Turning to TATTCCGTGTGCACCTGCGTGT, in assay [8], the sensor-assay potency score (higher = more potent) was -0.504.

TTGAACGTCCGCTCGAACAGGT registered a sensor-assay potency score (higher = more potent) in [5] of -0.0201.

In the case of TGAGACACACCAGTGTAGCCTT, the sensor-assay potency score (higher = more potent) in assay [9] amounted to 0.221.

With TAGCATTTCCTGGAGCTGGCGG, the sensor-assay potency score (higher = more potent) in [10] was -0.626.

Regarding TATTTCTCTGTGTAAAACCAGT, the sensor-assay potency score (higher = more potent) in assay [11] was -0.876.

In [10], TTCTTGATGATGATTATCTTTG yielded a sensor-assay potency score (higher = more potent) of -1.16.

Turning to TCGTAGTCAACTTTGTAGCGCT, the sensor-assay potency score (higher = more potent) in assay [10] is -0.259.

TTTCTTGATGATGATTATCTTT showed a sensor-assay potency score (higher = more potent) in assay [10] of -1.

TATCTTTGAATGGAGGGGGTGG gave a sensor-assay potency score (higher = more potent) in assay [10] of -0.842.

The sequence TACCACGGCCAGACCCAGCAGC displayed a sensor-assay potency score (higher = more potent) in assay [9] of -0.916.

Regarding TTTTTGCTGATGCTGAAGCCTG, the sensor-assay potency score (higher = more potent) in [11] was -1.34.

In [9], TCACCGTCAAGATTCCCGGATA gave a sensor-assay potency score (higher = more potent) of -1.01.

In [9], TGCAGCTGTTGGGCGCAGCAGG returned a sensor-assay potency score (higher = more potent) of -1.51.

TTTCTTATAAAATCCCTTCTTG: in assay [10], the sensor-assay potency score (higher = more potent) was -0.488.

(Values after the OligoGym collection.)
